Measurements as given in the supplement of paper PMC4371806.
Over roughly 1,600 compounds, “plate-normalized OD600 growth (mean of duplicates)” has its median near 0.31; the lowest 2% begin near 0.23. The sample holds the lowest values, similar compounds and a random draw of the others, so the mix is not that of the screen.

Tested on: Escherichia coli BW25113
Test: plate-normalized OD600 growth (mean of duplicates) (OD600 (normalized)); higher = more growth (less inhibition)
Settings: 10 µM
Protocol: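 E. coli BW25113 in LB (100 µl, 96-well, no shaking) was exposed to 10 µM of each compound (here the ChemBridge subset of a ~30,000-member library) and grown at 37°C for 24 h or 15°C for 48 h, in duplicate. Growth was read as OD600 and the duplicate ODs were normalized across screening plates to correct plate-to-plate variation.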

| SMILES | plate-normalized OD600 growth (temperature: 15°C, 48 h) | plate-normalized OD600 growth (temperature: 37°C, 24 h) |
| --- | --- | --- |
| O=C(O)c1ccc2c(c1)C(=O)N(c1c[nH]c(=O)[nH]c1=O)C2=O | 0.239 | 0.592 |
| Clc1ccc(-c2csc(Nc3ccc4c(c3)OCO4)n2)cc1 | 0.24 | 0.61 |
| c1cc2cn[nH]c2cc1NC1CCCCCC1 | 0.233 | 0.604 |
| CC(=O)c1c(C)[nH]n(-c2ccccc2)c1=O | 0.252 | 0.618 |
| CC(=O)N1c2ccccc2NC2=C(C(=O)CC(C)(C)C2)C1c1cccn1C (configuration not stated) | 0.253 | 0.612 |
| COc1cc(OC)cc(C(=O)Nc2cccc(C)c2C)c1 | 0.253 | 0.63 |
| Cc1c(C(=O)NC2CCCC2)cccc1[N+](=O)[O-] | 0.252 | 0.636 |
| Cc1cc(C)n(C(=O)c2ccccc2F)n1 | 0.251 | 0.635 |
| NS(=O)(=O)c1ccc(NC(=O)c2ccccc2Cl)cc1 | 0.24 | 0.604 |
| CC(C)(C)C(=O)ON1C(=O)c2ccccc2C1=O | 0.25 | 0.616 |
| O=C(NC1CCCCCC1)c1ccc([N+](=O)[O-])cc1 | 0.212 | 0.629 |
| O=C(c1sc2ccccc2c1Cl)N1CCN(CCN2C(=O)C3C4C=CC(C4)C3C2=O)CC1 (configuration not stated) | 0.243 | 0.611 |
| c1ccc(CCN2CCC(N3CCOCC3)CC2)cc1 | 0.239 | 0.618 |
| COc1ccc(S(=O)(=O)N2CCCC(C)C2)cc1 (configuration not stated) | 0.266 | 0.639 |
| O=C(c1ccco1)N1CCN(c2ccc([N+](=O)[O-])cc2)CC1 | 0.244 | 0.617 |
| O=C(Nc1ccncc1)c1ccc(Cl)cc1Cl | 0.263 | 0.623 |
| O=C(O)CCCC(=O)Nc1ccc(Cl)c(Cl)c1 | 0.247 | 0.602 |
| CC1CCC2(CC1)C(C#N)C(=O)NC(=O)C2C#N (configuration not stated) | 0.244 | 0.615 |
| CC(c1ccccc1)N1CCC(=O)C2=C1CCCC2 (configuration not stated) | 0.241 | 0.604 |
| NNC(=O)c1cc(-c2ccc([N+](=O)[O-])cc2)nc2ccccc12 | 0.251 | 0.647 |
| COc1cc(C)c(N)cc1C(C)C | 0.226 | 0.6 |
| COc1ccc(N(C(=O)c2ccc(F)cc2)C2=CC3CCC(C2)N3C)cc1 (configuration not stated) | 0.247 | 0.619 |

| SMILES | plate-normalized OD600 growth (temperature: 15°C, 48 h) | plate-normalized OD600 growth (temperature: 37°C, 24 h) |
| --- | --- | --- |
| CN(CCc1ccccn1)Cc1ccc(Cl)c(Cl)c1 | 0.222 | 0.622 |
| CCOc1ccc(Br)cc1/C=C(\C#N)c1nc2ccccc2[nH]1 | 0.255 | 0.657 |
| CCN(CC)CCN(C)C/C=C/c1ccccc1 | 0.208 | 0.608 |
| CC1(C)CC(=O)C2=C(C1)Nc1ccccc1NC2c1ccc([N+](=O)[O-])s1 (configuration not stated) | 0.231 | 0.604 |
| Fc1ccc(CN2CCN(c3ncccn3)CC2)cc1 | 0.253 | 0.629 |
| N#C/C(=C\c1ccc(Br)o1)c1nc(-c2ccccc2)cs1 | 0.246 | 0.6 |
| CN1CCCN(CC2CC3C=CC2C3)CC1 (configuration not stated) | 0.225 | 0.656 |
| CCN(CC)CCOc1ccccc1Br | 0.233 | 0.621 |
| O=C(CC1Nc2ccccc2NC1=O)Nc1ccc(Cl)cc1 (configuration not stated) | 0.215 | 0.6 |
| CCOC(=O)N1CCN(Cc2c(F)cccc2F)CC1 | 0.263 | 0.656 |
| CCOC(=O)N1CCN(Cc2ccccc2Cl)CC1 | 0.244 | 0.621 |
| N#Cc1c(N)nc2c(c1-c1ccco1)CCCCCC2 | 0.249 | 0.615 |
| CC1(C)CC(=O)C2=C(C1)Nc1ccccc1NC2c1cc2c(cc1[N+](=O)[O-])OCO2 (configuration not stated) | 0.225 | 0.606 |
| CCN(CC)C(=O)c1ccc([N+](=O)[O-])o1 | 0.247 | 0.627 |
| CC(=O)Nc1ccc(-c2cc(-c3ccc(NC(C)=O)cc3)nc(-c3ccccc3)n2)cc1 | 0.246 | 0.587 |
| O=C1CCCc2c1nc(-c1ccccc1)n2O | 0.272 | 0.662 |
| Cc1cc(=O)[nH]c(SCC(=O)Nc2ccc(Br)cc2)c1C#N | 0.214 | 0.594 |
| CSc1nc2sc3c(c2c(=O)n1C)CCCC3 | 0.246 | 0.618 |
| Cc1ccc(C(C)NC(=O)c2ccccc2)c(C)c1 (configuration not stated) | 0.267 | 0.619 |
| O=C(Nc1ccccc1NC(=O)c1ccccc1F)c1ccccc1F | 0.263 | 0.627 |
| O=C(O)Cn1c2ccccc2c2cc([N+](=O)[O-])ccc21 | 0.226 | 0.625 |
| COc1ccccc1NS(=O)(=O)c1ccc(C(C)(C)C)cc1 | 0.254 | 0.618 |

| SMILES | plate-normalized OD600 growth (temperature: 15°C, 48 h) | plate-normalized OD600 growth (temperature: 37°C, 24 h) |
| --- | --- | --- |
| [O-][n+]1onc2c(-c3ccccc3)nnc(-c3ccccc3)c21 | 0.254 | 0.616 |
| Cc1nnc(Sc2ccc(C=O)o2)s1 | 0.227 | 0.604 |
| Brc1ccc(CN2CCN(c3ccccn3)CC2)cc1 | 0.267 | 0.614 |
| CCCCOc1ccc(CN2CCC(O)CC2)cc1 | 0.272 | 0.664 |
| O=C(Nc1nc(/C=C/c2ccccc2)[nH]c(=O)n1)NS(=O)(=O)c1ccccc1Cl | 0.249 | 0.587 |
| COc1ccc(Cl)cc1NC(=O)c1ccccc1Br | 0.222 | 0.627 |
| COc1ccccc1N1C(=O)CC(N2CCN(c3ccc([N+](=O)[O-])cc3)CC2)C1=O (configuration not stated) | 0.282 | 0.637 |
| C=CCNc1nc(-c2ccncc2)cs1 | 0.236 | 0.589 |
| CCCCOc1ccc(CN2CCN(CCOCCO)CC2)cc1 | 0.216 | 0.626 |
| Nc1ccc(Br)cc1-c1nc2ccccc2[nH]c1=O | 0.254 | 0.608 |
| COC(=O)Nc1ccc(S(=O)(=O)N2CCCCC2)cc1 | 0.238 | 0.599 |
| CC(=O)N1CCC(NC2CCCCCC2)CC1 | 0.269 | 0.62 |
| COc1ccccc1NS(=O)(=O)c1ccc(Cl)cc1 | 0.256 | 0.651 |
| CCSc1sc(SC#N)cc1SC#N | 0.207 | 0.614 |
| Cc1ccc(NC(=O)c2c(O)c3ccccc3[nH]c2=O)c(C)c1 | 0.27 | 0.648 |
| CN(C)c1ccc(CN2CCc3ccccc3C2)cc1 | 0.244 | 0.619 |
| COc1ccc(Nc2nc(-c3ccc(F)cc3F)cs2)cc1 | 0.251 | 0.633 |
| O=C(/C=C/c1ccc(-c2cc(Cl)ccc2Cl)o1)c1ccco1 | 0.25 | 0.612 |
| Cc1cccc(-c2nc(-c3cccnc3)no2)c1 | 0.244 | 0.605 |
| O=C(c1cccnc1)N1CCN(C(=O)c2ccco2)CC1 | 0.24 | 0.631 |
| CC1=C(C#N)C(c2ccc(N(C)C)cc2)C2=C(CCCC2=O)N1 (configuration not stated) | 0.248 | 0.638 |
| O=C(O)c1ccc(NS(=O)(=O)c2cccc(C(=O)Nc3ccccc3)c2)cc1 | 0.245 | 0.603 |

| SMILES | plate-normalized OD600 growth (temperature: 15°C, 48 h) | plate-normalized OD600 growth (temperature: 37°C, 24 h) |
| --- | --- | --- |
| COc1cccc(NC(=O)c2cccc(I)c2)c1 | 0.244 | 0.596 |
| CCCC(=O)NC(c1ccccc1)c1ccccc1 | 0.265 | 0.637 |
| CCCN1CCC(NCCc2ccccc2OC)CC1 | 0.252 | 0.619 |
| Cc1ccccc1C(=O)Nc1ccc(Br)cc1 | 0.282 | 0.631 |
| Cc1ccc(NC(=O)[C@@H]2C3C=CC(C3)[C@@H]2C(=O)O)c(C)c1 (some centres not stated) | 0.247 | 0.648 |
| Cc1ccc(C2C(C#N)=C(N)Oc3n[nH]c(C)c32)s1 (configuration not stated) | 0.246 | 0.658 |
| Cc1cccc(NC(=O)COc2ccc(C)c(C)c2)c1 | 0.237 | 0.601 |
| O=C(O)CSc1cccc(C(=O)Nc2ccc(Br)cc2)c1 | 0.249 | 0.611 |
| CN1CCCN(Cc2cc(F)ccc2F)CC1 | 0.273 | 0.623 |
| COc1ccc(CN2CCCN(C)CC2)cc1Br | 0.229 | 0.632 |
| Cc1n[nH]c(C)c1CCCCOc1ccc(Br)cc1 | 0.216 | 0.601 |
| N#CCCS(=O)(=O)c1ccc(Br)cc1 | 0.258 | 0.63 |
| N#CC1=C(SCC(=O)Nc2ccc(Br)cc2)NC(=O)C(C#N)C12CCCCC2 (configuration not stated) | 0.257 | 0.604 |
| COc1ccc(NCc2ccc(Cl)cc2Cl)cc1OC | 0.22 | 0.625 |
| Cc1ccccc1C(=O)N1CCCCC1CO (configuration not stated) | 0.294 | 0.624 |
| Cn1cccc1C1Nc2ccccc2NC2=C1C(=O)CC(C)(C)C2 (configuration not stated) | 0.222 | 0.609 |
| O=S(=O)(c1ccc(Cl)c(Cl)c1)N1CCCCC1 | 0.252 | 0.619 |
| CCOc1ccc(C(=O)Nc2ccc(S(=O)(=O)Nc3nccs3)cc2)cc1 | 0.241 | 0.613 |
| Cc1cc(C)c(S(=O)(=O)Nc2cc(C)on2)c(C)c1 | 0.243 | 0.612 |
| CCCn1c(SCCC(=O)O)nc2ccccc21 | 0.257 | 0.621 |
| Cc1cccc(N2C(=O)CC(N3CCN(Cc4ccccc4)CC3)C2=O)c1 (configuration not stated) | 0.254 | 0.616 |
| CC1(C)CC(=O)C2=C(C1)Nc1ccccc1NC2c1ccccc1F (configuration not stated) | 0.25 | 0.618 |

| SMILES | plate-normalized OD600 growth (temperature: 15°C, 48 h) | plate-normalized OD600 growth (temperature: 37°C, 24 h) |
| --- | --- | --- |
| O=[N+]([O-])c1ccc(-c2nnc(-c3ccccc3Cl)o2)cc1 | 0.244 | 0.601 |
| CCC1CCCCN1C(=O)c1cccs1 (configuration not stated) | 0.225 | 0.613 |
| CC1(C)CC(=O)C2=C(C1)Nc1ccccc1NC2c1ccc(Br)cc1 (configuration not stated) | 0.275 | 0.627 |
| CC1CCCC(C)N1C(=O)Cc1ccccc1 (configuration not stated) | 0.233 | 0.611 |
| Cc1ccc(S(=O)(=O)CCSc2cccc(C(=O)Nc3ccccc3)c2)cc1 | 0.243 | 0.633 |
| O=C(Nc1ccccc1F)c1ccc([N+](=O)[O-])o1 | 0.201 | 0.592 |
| COCc1cc(C)nc(NN)c1C#N | 0.258 | 0.622 |
| N#CC1=C(N)N2C(=C(C#N)C1c1c(F)cccc1Cl)Sc1ccccc12 (configuration not stated) | 0.27 | 0.622 |
| Cc1cc(=O)[nH]c2ccc([N+](=O)[O-])cc12 | 0.244 | 0.609 |
| CC1CCCC(C)N1C(=O)c1ccc(Br)cc1 (configuration not stated) | 0.25 | 0.617 |
| CCn1c(C)c(C=O)c2cc([N+](=O)[O-])ccc21 | 0.223 | 0.608 |
| N#CC1=C(N)OC2=C(C(=O)CCC2)C1c1cccnc1 (configuration not stated) | 0.238 | 0.629 |
| Cc1ccc(OCCCCc2c(C)n[nH]c2C)cc1 | 0.276 | 0.62 |
| NC1CCCc2c1[nH]c1ccc([N+](=O)[O-])cc21 (configuration not stated) | 0.173 | 0.552 |
| Cc1cc(C)c(C2C(C#N)=C(N)Oc3n[nH]c(C)c32)c(C)c1 (configuration not stated) | 0.218 | 0.621 |
| COc1cccc(N2CCN(CC3CC4C=CC3C4)CC2)c1 (configuration not stated) | 0.296 | 0.627 |
| CN(C)/C=C/c1c(C=O)c2cc([N+](=O)[O-])ccc2n1C | 0.238 | 0.596 |
| CC(=O)Nc1ccc(S(=O)(=O)N2CCCC(CO)C2)cc1 (configuration not stated) | 0.29 | 0.63 |
